Measurements as given in the supplement of paper PMC10338343.
± gives the standard deviation. In all, about 6,600 sequences were measured (“pre-steady-state target cleavage rate”: median about 0.07, highest 2% from about 0.72 on). The sample as a whole holds a higher share of the highest values than the screen did.

Tested on: MIWI (PIWIL1) piRISC loaded with Kctd7 piRNA (30 nt)
Assay: pre-steady-state target cleavage rate (min^-1); MIWI and MILI are mouse PIWI proteins and EfPiwi is from a freshwater sponge; tags in brackets are library labels; higher = faster piRNA-guided slicing of the target
Conditions: guide: Kctd7 piRNA 5'p-UGUUAAUCUCUCAGAGAAGGUGACAGUGAU; auxiliary factor: 500 nM mouse GTSF1
In short: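 At 33 °C in HEPES–potassium acetate buffer, a transcribed, DNA-blocked target RNA library […] was exposed for 0–8 or 0–960 min to 1 nM active affinity-purified piRISC carrying a single synthetic guide, with or without 500 nM GTSF1 partner protein. Uncleaved targets were sequenced and normalised to depth and to weakly complementary targets. With three trials pooled and k3 capped at 0.0001 min^-1, a burst-and-steady-state fit produced the pre-steady-state cleavage rate.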
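Also: 1 nM active piRISC with 0.1 nM target library at 33 °C single turnover.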

First: UAGUCUGUCACCUUCGCUGAGAGAUUAACA
Second: AUCACUUUCACCUUCUCUGAGAGAUUAACA
The “pre-steady-state target cleavage rate” value of the first is lower: 0.416 ± 0.035 for the first, 0.622 ± 0.027 for the second.

First: UAGUGAGUCUCCUUCUCUGAGAGAUUUACA
Second: UAGUCUCUCACCUUCUCUGUGAGAUUAACA
The “pre-steady-state target cleavage rate” value of the first is lower: 0.0124 ± 0.0051 for the first, 0.2 ± 0.015 for the second.

First: UAGUGACAGACCCUUCUCUGAGAGAUUAACA
Second: UACACUGUCACGAACUCUGAGAGAUUAACA
The “pre-steady-state target cleavage rate” value of the first is lower: 0.0893 ± 0.016 for the first, 0.131 ± 0.019 for the second.

UAGUCUGUCACCAUCUCUGAGAGAUUAUGA and UAGUGACAGUCCUUCUCUGAGACAUUAACA are within error of each other in “pre-steady-state target cleavage rate” value: 0.021 ± 0.0082 for the first, 0.0121 ± 0.0033 for the second.

Going from AACACAGUCACCUUCUCUGAGAGAUUAACA to UACACUAGUCACCUUCUCUGAGAGAUUAACA, the “pre-steady-state target cleavage rate” value falls from 0.736 ± 0.032 to 0.663 ± 0.029.

Going from UAGAGAGUCACCUUCUCUGAGAGAUUAACA to UACACAGUCACCUUCUCUGAGAGAUUAACA, the “pre-steady-state target cleavage rate” value falls from 0.797 ± 0.035 to 0.589 ± 0.038.

UUCACUAGUCACCUUCUCUGAGAGAUUAACA and AUCUGAGUCACCUUCUCUGAGAGAUUAACA are within error of each other in “pre-steady-state target cleavage rate” value: 0.708 ± 0.032 for the first, 0.652 ± 0.053 for the second.

UUGAGUGUCACCUUCUCUGAGAGAUUAACA and AUCACUAGUCACCUUCUCUGAGAGAUUAACA are within error of each other in “pre-steady-state target cleavage rate” value: 0.763 ± 0.034 for the first, 0.724 ± 0.04 for the second.

AUGAGUGUCACCUUCUCUGAGAGAUUAACA and UAGAGUGUCACCUUCUCUGAGAGAUUAACA are within error of each other in “pre-steady-state target cleavage rate” value: 0.706 ± 0.032 for the first, 0.72 ± 0.035 for the second.

UUCUGAGUCACCUUCUCUGAGAGAUUAACA and UUCACAGUCACCUUCUCUGAGAGAUUAACA are within error of each other in “pre-steady-state target cleavage rate” value: 0.657 ± 0.059 for the first, 0.656 ± 0.027 for the second.

AUGACUGUCACCUUCACUGAGAGAUUAACA and UAGUCUGUCACGCUUCUCUGAGAGAUUAACA are within error of each other in “pre-steady-state target cleavage rate” value: 0.541 ± 0.032 for the first, 0.506 ± 0.025 for the second.

First: UAGUGACUCCACCUUCUCUGAGAGAUUAACA
Second: UAGACUGUCACCUUCUCUGUGACAUUAACA
The “pre-steady-state target cleavage rate” value of the first is higher: 0.415 ± 0.04 for the first, 0.0186 ± 0.0033 for the second.

Going from UAGUGUGUCACCUUCUCUGAGAGUUUAUCA to UAGUGUGUCACCUUCUCUGAGACAUAAACA, the “pre-steady-state target cleavage rate” value falls from 0.232 ± 0.056 to 0.0331 ± 0.0077.

First: UAGUGACAGUGCUUCGCUGAGAGAUUAACA
Second: AUCACUGUCACCUUCACUGAGACAUUAACA
The “pre-steady-state target cleavage rate” value of the first is lower: 0.00389 ± 0.0031 for the first, 0.252 ± 0.024 for the second.

Compared with UAGACUAGUCACCUUCUCUGAGAGAUUAACA, UAGACAGUCACCUUCUCUGAGAGAUUAACA is lower in “pre-steady-state target cleavage rate” value: 0.756 ± 0.049 for the first, 0.656 ± 0.033 for the second.

Compared with UAGACUAUCACCUUCUCUGAGAGAUUAACA, UAGUGACAGACCUUCACUGAGAGAUAAACA is lower in “pre-steady-state target cleavage rate” value: 0.56 ± 0.026 for the first, 0.0224 ± 0.007 for the second.

First: UAGUGACAGUGCUUCUCUGAGAGUUUAACA
Second: AUUACUGUCACCUUCUCUGAGAGAUUAACA
The “pre-steady-state target cleavage rate” value of the first is lower: 0.00896 ± 0.0024 for the first, 0.713 ± 0.032 for the second.

UAUACUGUCACCUUCUCUGAGAGAUUAACA and UUUACUGUCACCUUCUCUGAGAGAUUAACA are within error of each other in “pre-steady-state target cleavage rate” value: 0.767 ± 0.047 for the first, 0.708 ± 0.026 for the second.

UACUACUGUCACCUUCUCUGAGAGAUUAACA and UUCUACUGUCACCUUCUCUGAGAGAUUAACA are within error of each other in “pre-steady-state target cleavage rate” value: 0.694 ± 0.032 for the first, 0.677 ± 0.038 for the second.

Compared with AUACUGUCACCUUCUCUGAGAGAUUAACA, UACUCUGUCACCUUCUCUGAGAGAUUAACA is lower in “pre-steady-state target cleavage rate” value: 0.756 ± 0.043 for the first, 0.663 ± 0.03 for the second.

First: UUACUGUCACCUUCUCUGAGAGAUUAACA
Second: UACUGUGUCACCUUCUCUGAGAGAUUAACA
The “pre-steady-state target cleavage rate” value of the first is higher: 0.743 ± 0.041 for the first, 0.63 ± 0.027 for the second.

Compared with UAGUGACUCACGUUCUCUGACAGAUUAACA, UAGACUGUCAGCUUCUCUGAGAGAUUAAGA is higher in “pre-steady-state target cleavage rate” value: 0.00367 ± 0.0032 for the first, 0.0909 ± 0.017 for the second.

Compared with UAGUCUCACACCUUCUCUGAGAGAUUAUGA, UAGUCUGUCACCUUCACUGAGAGAUUAACA is higher in “pre-steady-state target cleavage rate” value: 0.0207 ± 0.0066 for the first, 0.39 ± 0.02 for the second.

Going from UUCACUGUCUACCUUCUCUGAGAGAUUAACA to UAGUGACAGUCCUUCUCUGAGAGAUAAUCA, the “pre-steady-state target cleavage rate” value falls from 0.208 ± 0.022 to 0.00284 ± 0.0022.

Compared with UUCUGUGUCACCUUCUCUGAGAGAUUAACA, UUCGCUGUCACCUUCUCUGAGAGAUUAACA is higher in “pre-steady-state target cleavage rate” value: 0.224 ± 0.022 for the first, 0.626 ± 0.04 for the second.

UACGCUGUCACCUUCUCUGAGAGAUUAACA and AACUCUGUCACCUUCUCUGAGAGAUUAACA are within error of each other in “pre-steady-state target cleavage rate” value: 0.745 ± 0.038 for the first, 0.715 ± 0.034 for the second.

Compared with UUGUCUGUCACCUUCUCUGAGAGAUUAACA, AUGUCUGUCACCUUCUCUGAGAGAUUAACA is lower in “pre-steady-state target cleavage rate” value: 0.691 ± 0.031 for the first, 0.604 ± 0.024 for the second.

UAGGCUGUCACCUUCUCUGAGAGAUUAACA and AUCGCUGUCACCUUCUCUGAGAGAUUAACA are within error of each other in “pre-steady-state target cleavage rate” value: 0.803 ± 0.045 for the first, 0.825 ± 0.042 for the second.

First: UACACUGUCACCUUCUGUGUGAGAUUAACA
Second: UUCUCUGUGACCUUCUCUGAGAGAUUAACA
The “pre-steady-state target cleavage rate” value of the first is lower: 0.0849 ± 0.012 for the first, 0.491 ± 0.023 for the second.

First: UACACUGUCACCUUCUCUGAGACUUUAUGA
Second: UAGUGACAGUGCCUUCUCUGAGAGAUUAACA
The “pre-steady-state target cleavage rate” value of the first is lower: 0.00869 ± 0.0047 for the first, 0.356 ± 0.034 for the second.

Compared with UAGUGAGUGACCUUCUCAGAGAGAUUAACA, UAGUGACAGUCCUUCUCUGAGGGAUUAACA is lower in “pre-steady-state target cleavage rate” value: 0.226 ± 0.026 for the first, 0.0348 ± 0.0076 for the second.

Going from AUCACUGCCACCUUCUCUGAGAGAUUAACA to UACACUGCUCACCUUCUCUGAGAGAUUAACA, the “pre-steady-state target cleavage rate” value falls from 0.773 ± 0.044 to 0.623 ± 0.035.

UUCACUGCUCACCUUCUCUGAGAGAUUAACA and UACACUGCCACCUUCUCUGAGAGAUUAACA are within error of each other in “pre-steady-state target cleavage rate” value: 0.669 ± 0.044 for the first, 0.613 ± 0.035 for the second.

Going from AUCACUGCUCACCUUCUCUGAGAGAUUAACA to UUCACUGCCACCUUCUCUGAGAGAUUAACA, the “pre-steady-state target cleavage rate” value falls from 0.8 ± 0.051 to 0.611 ± 0.023.

Going from UAGUGACUGACCUUCUCUGAGAGAUUAUGA to UAGUGACUCUACCUUCUCUGAGAGAUUAACA, the “pre-steady-state target cleavage rate” value rises from 0.00985 ± 0.0048 to 0.122 ± 0.014.

Compared with UAGACUGUGCACCUUCUCUGAGAGAUUAACA, UAGUGAGUCACCUUAUCUGAGAGAUUAACA is lower in “pre-steady-state target cleavage rate” value: 0.651 ± 0.048 for the first, 0.363 ± 0.02 for the second.

First: UAGUGACAGUCCUUACUCUGAGAGAUUAACA
Second: UAGAGUGUCACCUUCUCUGAGAGAUAAACA
The “pre-steady-state target cleavage rate” value of the first is lower: 0.0326 ± 0.0043 for the first, 0.362 ± 0.038 for the second.

UAGUCUGUCACCAUCUCUGAGAGAUUAACA and AUCUCUGUCACCAUCUCUGAGAGAUUAACA are within error of each other in “pre-steady-state target cleavage rate” value: 0.667 ± 0.038 for the first, 0.633 ± 0.03 for the second.

First: UACUCUGUCACCAUCUCUGAGAGAUUAACA
Second: UUCUCUGUCACCAUCUCUGAGAGAUUAACA
The “pre-steady-state target cleavage rate” value of the first is higher: 0.69 ± 0.036 for the first, 0.514 ± 0.023 for the second.

UUGACUGUCACCAUCUCUGAGAGAUUAACA and AUGACUGUCACCAUCUCUGAGAGAUUAACA are within error of each other in “pre-steady-state target cleavage rate” value: 0.756 ± 0.044 for the first, 0.817 ± 0.06 for the second.

First: UAGACUGUCACCUUCUCUCAGAGAUUAACA
Second: UAGUCUGUCACCUUCUCUGAGUGAUUAUCA
The “pre-steady-state target cleavage rate” value of the first is higher: 0.154 ± 0.016 for the first, 0.015 ± 0.0044 for the second.

Going from UUCACAGUCACCUUCUGUGAGAGAUUAACA to UACACUGUGACCUUGUCUGAGAGAUUAACA, the “pre-steady-state target cleavage rate” value falls from 0.363 ± 0.035 to 0.0711 ± 0.013.

First: UAGACUGUCAGCUUCUCUGAGAGUUUAACA
Second: UAGUGAGUCACCUUGCUCUGAGAGAUUAACA
The “pre-steady-state target cleavage rate” value of the first is lower: 0.0686 ± 0.011 for the first, 0.332 ± 0.07 for the second.

UACCCUGUCACCUUCUCUGAGAGAUUAACA and UUCCUGUCACCUUCUCUGAGAGAUUAACA are within error of each other in “pre-steady-state target cleavage rate” value: 0.638 ± 0.034 for the first, 0.633 ± 0.037 for the second.

AUCCCUGUCACCUUCUCUGAGAGAUUAACA and AUCCUGUCACCUUCUCUGAGAGAUUAACA are within error of each other in “pre-steady-state target cleavage rate” value: 0.644 ± 0.051 for the first, 0.744 ± 0.052 for the second.

Going from UACACCUGUCACCUUCUCUGAGAGAUUAACA to UUCUCUGUCACCUUCUCUGAGAGAUUAACA, the “pre-steady-state target cleavage rate” value falls from 0.79 ± 0.051 to 0.585 ± 0.031.

UACCUGUCACCUUCUCUGAGAGAUUAACA and UUCACCUGUCACCUUCUCUGAGAGAUUAACA are within error of each other in “pre-steady-state target cleavage rate” value: 0.773 ± 0.051 for the first, 0.73 ± 0.033 for the second.
